The results in this text go back to PubChem BioAssay (EPA / NIEHS).

Where “and” joins values, the source holds several entries; their conditions need not be identical. Identical values can stand only once. Calls of active or inactive are those of the source. Rule for the calls: active = hit-call score of the fitted dose curve at least 0.9, where 1 is the maximum; inactive = score below 0.9.

A word on the AC50: it is the midpoint of the concentration-response curve, whichever way the signal moves.

Read-out in one test: TIMP metallopeptidase inhibitor 2 (TIMP2), TIMP2 (gene 7077)
The test is described as follows: BSK_KF3CT_TIMP2: BioMAP Diversity Plus: KF3CT Assay for TIMP metallopeptidase inhibitor 2 (TIMP2) Biomarker Activity (AID 2283071). Particulars: primary human keratinocytes with fibroblasts; actives raise or lower the signal. Summed up: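 Keratinocyte–fibroblast co-culture, 24 h exposure; TIMP-2 ELISA, DMSO-normalised bidirectional fit. Parallel SRB (0.1%, TCA-fixed, 560 nm) total-protein staining gauges cytotoxicity.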
In the case of `O=C(O)CCC(F)(C(F)(F)F)C(F)(F)F`, the result was inactive.
With `CC(C)CCCCCCOC(=O)c1ccccc1C(=O)OCCCCCCC(C)C`, the outcome was inactive.
Take `Oc1c(I)cc(I)cc1I`: the half-maximal activity concentration (AC50) was 17 µM (active).
Regarding `O=C(O)C(F)(F)C(F)(F)C(F)(F)C(F)(F)C(F)(F)C(F)(F)C(F)(F)C(F)(F)C(F)(F)C(F)(F)F`, the AC50 is 9.27 µM (active) and 6.15 µM (active) and 6.13 µM (active).
On to `CCCCCCCCc1ccc(O)cc1`, for which the concentration at half-maximal activity (AC50) is 30 µM (active).
Turning to `NC(=O)O`, the result was inactive.
The same measure, in the same setting: in the case of `CC1(C)Cc2cccc(O)c2O1` it was “inactive”.
Regarding `C=C(C)C(=O)[O][Sn]([CH2]CCC)([CH2]CCC)[CH2]CCC`, the concentration at half-maximal activity (AC50) was 0.148 µM (active).
With `CCCCCCCCC(=O)NCc1ccc(O)c(OC)c1`, the outcome was inactive.
Consider `CCOP(=S)(OCC)SCSP(=S)(OCC)OCC`, for which the outcome was inactive.
For the compound `O=Cc1cccc(Oc2ccccc2)c1`, the result was inactive.
Regarding `COc1cc(-c2ccc(N)c(OC)c2)ccc1N`, the result was inactive.
Regarding `COP(=S)(OC)Oc1ccc(S(=O)(=O)N(C)C)cc1`, the outcome was inactive.
Turning to `C(=NC1CCCCC1)=NC1CCCCC1`, the half-maximal activity concentration (AC50) was 20 µM (active).
Regarding `O=[N+]([O-])c1ccc(O)c([N+](=O)[O-])c1`, the result was inactive.
Consider `O=C(O)C(Cl)(Cl)Cl`, for which the result was inactive.
As for `Oc1cccc2cccnc12`, the AC50 is 3.68 µM (active).
With `ClCC(Cl)CCl`, the result was inactive.
With `OCc1ccco1`, the outcome was inactive.
For the compound `O=C(OC1CCCCC1)c1ccccc1C(=O)OC1CCCCC1`, the half-maximal activity concentration (AC50) was 20.9 µM (active).
As to `O=S(=O)(c1ccc(Cl)cc1)c1ccc(Cl)cc1`, the outcome was inactive.
Same read-out and setting: the entry for `COC[C@H](C)N(C(=O)CCl)c1c(C)csc1C` is “inactive”; for `CN(C)N=O` it is “inactive”.
As for `O=C1C2(Cl)C3(Cl)C4(Cl)C(Cl)(Cl)C5(Cl)C3(Cl)C1(Cl)C5(Cl)C24Cl` (configuration not stated), the AC50 was 24.2 µM (active).
Take `COP(=S)(OC)Oc1ccc(Sc2ccc(OP(=S)(OC)OC)cc2)cc1`: the result was inactive.
As to `CC(=O)C(Cl)C(=O)N(C)C` (configuration not stated), the outcome was inactive.
For the compound `CCN1CCC2(CC1)COc1cc3c(cc12)N(C(=O)c1ccc(-c2ccc(-c4nnc(C)o4)cc2C)cc1)CC3`, the AC50 is 17.9 µM (active).

Read-out in the next test: Transforming growth factor beta 1 (TGFb1), TGFB1 (gene 7040)
The test is described as follows: BSK_KF3CT_TGFb1: BioMAP Diversity Plus: KF3CT Assay for Transforming growth factor beta 1 (TGFb1) Biomarker Activity (AID 2283072). Particulars: primary human keratinocytes with fibroblasts; actives raise or lower the signal. The method, boiled down: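 Signal changes in either direction, relative to DMSO, define activity here. TGF-b1 is read by ELISA from a human keratinocyte-fibroblast co-culture 24 h post-dose.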
On to `CC(C)CCCCCCOC(=O)c1ccccc1C(=O)OCCCCCCC(C)C`, for which the outcome was inactive.
Regarding `O=C(O)C(F)(F)C(F)(F)C(F)(F)C(F)(F)C(F)(F)C(F)(F)C(F)(F)C(F)(F)C(F)(F)C(F)(F)F`, the concentration at half-maximal activity (AC50) was 5.59 µM (active).
`CCC(=O)C(CC(C)N(C)C)(c1ccccc1)c1ccccc1` (configuration not stated): the outcome was inactive.
In the case of `Nc1ccc(-c2ccc(N)c(Cl)c2)cc1Cl`, the outcome was inactive.
As to `COC(=O)c1sccc1S(=O)(=O)NC(=O)Nc1nc(C)nc(OC)n1`, the outcome was inactive.
Still for that read-out and setting: the entry for `O=c1[nH]c(=O)[nH]c(=O)[nH]1` is “inactive”; for `O=Cc1cccc(Oc2ccccc2)c1` it is “inactive”.
For `C(=NC1CCCCC1)=NC1CCCCC1`, the AC50 was 9.13 µM (active).
`CCC(C)(C)c1ccc(O)c(C(C)(C)CC)c1`: the AC50 was 8.12 µM (active).
Turning to `Cn1sc(Cl)cc1=O`, the outcome was inactive.
On the same count and under the same terms, in the case of `ClCC(Cl)CCl` it was “inactive”; in that of `OCc1ccco1`, “inactive”; in that of `O=S(=O)(c1ccc(Cl)cc1)c1ccc(Cl)cc1`, “inactive”.
`O=C1C2(Cl)C3(Cl)C4(Cl)C(Cl)(Cl)C5(Cl)C3(Cl)C1(Cl)C5(Cl)C24Cl` (configuration not stated): the concentration at half-maximal activity (AC50) is 6.14 µM (active).
With `COP(=S)(OC)Oc1ccc(Sc2ccc(OP(=S)(OC)OC)cc2)cc1`, the result was inactive.
